The list is not random: actives were taken first. Their share in the collection is about 2.4%.
PHOSPHO1 inh: blocks human PHOSPHO1 phosphatase activity; inhibition, % at 13.3 µM; recombinant PHOSPHO1, absorbance phosphatase assay; actives 1.1% (n = 290,000); AID 1565; in the data active = inhibition above about 60%
PABP FP inh: PABP-poly(A) binding inhibition; P11940; PABP-poly(A) RNA binding, fluorescence polarization; calls only at 35 µM; actives 1% (n = 290,000); AID 2014;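 note: calls also rest on retests at 20 µM and on dose response follow-up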
Target sequence (P11940 whole entry, looked up): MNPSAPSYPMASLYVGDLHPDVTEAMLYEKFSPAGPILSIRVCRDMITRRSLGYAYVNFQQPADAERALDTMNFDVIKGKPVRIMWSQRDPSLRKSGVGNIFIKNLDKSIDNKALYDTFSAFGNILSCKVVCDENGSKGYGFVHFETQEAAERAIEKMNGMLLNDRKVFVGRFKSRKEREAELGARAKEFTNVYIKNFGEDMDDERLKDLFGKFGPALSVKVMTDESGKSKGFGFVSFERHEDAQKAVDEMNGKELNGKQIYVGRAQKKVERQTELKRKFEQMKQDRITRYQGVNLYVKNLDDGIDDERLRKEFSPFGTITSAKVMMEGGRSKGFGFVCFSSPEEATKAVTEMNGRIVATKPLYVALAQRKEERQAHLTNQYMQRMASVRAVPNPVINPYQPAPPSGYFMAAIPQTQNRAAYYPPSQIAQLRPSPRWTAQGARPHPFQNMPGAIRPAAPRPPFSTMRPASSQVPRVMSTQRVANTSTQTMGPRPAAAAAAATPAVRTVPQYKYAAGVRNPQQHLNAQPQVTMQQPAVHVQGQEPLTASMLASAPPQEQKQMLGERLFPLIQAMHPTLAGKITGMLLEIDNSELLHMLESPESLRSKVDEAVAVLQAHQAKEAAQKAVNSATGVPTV
PABP1 MLLE inh: inhibitors of microRNA-mediated deadenylation, human PABP1 MLLE binding; GST-MLLE / FITC-PAM2 fluorescence polarization; inhibition, % at 20 µM; actives 0.36% (n = 360,000); P11940; in the data active = inhibition above about 35%, passing the limit was not always enough;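 note: plate controls were DMSO wells with GST-MLLE for no effect and wells lacking GST-MLLE protein for full effect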
Efa HMGR inh: blocks class II HMG-CoA reductase of Enterococcus faecalis; inhibition, % at 10 µM; actives 0.41% (n = 190,000); purified E. faecalis HMGR, NADPH absorbance 340 nm kinetic;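 active = inhibition above a set limit, the median over all tested compounds plus 3 SD, cut at about 9.5% in these data; inconclusive = no clear call, values can overlap the other calls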;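 note: enzyme runs in reverse so mevalonate oxidation gives rising NADPH absorbance; 0% = complete reaction with DMSO and 100% = background rate lacking mevalonate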
eIF4H FP inh: inhibitors of RNA binding by human eIF4H. eIF4H fluorescence polarization binding assay. inhibition, % at 35 µM. actives 0.94% (n = 290,000). AID 2012;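 note: calls also rest on retests at 20 µM and on dose response follow-up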
An asterisk follows results filed as active; i = inactive; ? = inconclusive; / = no result given; + = active, no number. Unless noted, the rule behind the calls is not given here.

SMILES	PHOSPHO1 inh	PABP FP inh	PABP1 MLLE inh	Efa HMGR inh	eIF4H FP inh
CN(C(=O)Cn1cccc1C1=NC(c2ccccc2)CO1)c1ccccc1 (stereo not given)	-33	i	6	3	5
Cc1nn(C)c(C(=O)N2CCOCC2)c1Cl	-7	i	2	0	7
CN1CCN(c2oc(-c3ccccc3)nc2S(=O)(=O)c2ccc(Br)cc2)CC1	61*	i	-9	/	-4
CC1(C)Oc2ccc3ccc(=O)oc3c2-c2cnoc21	95*	i	-136	0	17
Clc1ccc(-c2nnc(CSc3nnc(-c4cccs4)n3Cc3ccccc3)o2)cc1	2	i	-1	4	-5
CN1CCC(N(C)S(=O)(=O)c2ccc(NC(=O)COc3ccc(F)cc3Cl)cc2)CC1	8	+	-91	/	3
CC1=CC(=O)C=CC1=Nc1ccc(N(C)C)cc1	/	/	51*	/	/
O=c1[nH]ncn1-c1ccccc1C(F)(F)F	22	i	-8	-4	-1
CCCCOC(=O)Sc1nc2ccccc2o1	94*	i	-59	-1	-6
O=[N+]([O-])c1ccc(/C=C/C2=NN(c3ccccc3)C(c3ccco3)C2)cc1 (stereo not given)	1	i	-113	1	23
CC(=O)Nc1cc(NC(C)=O)cc(C(=O)N2CCCC3CCCCC32)c1 (stereo not given)	6	+	-28	/	79*
COC(=O)c1cn(NC(=O)Cc2ccccc2Br)c(=O)c2ccccc12	20	i	0	-2	-11
Cc1cc(/C=N/n2cnnc2)c(C)n1-c1ccccc1	-57	i	-8	3	1
Cc1ccc(CN2CC(C(=O)N3CCN(c4ccccc4Cl)CC3)CC2=O)cc1 (stereo not given)	/	/	4	/	/
C=CCn1c(-c2cc(OC)cc(OC)c2)n[nH]c1=S	97*	i	-24	-3	4
Cc1ccc(NC(=O)CSc2nnc(C)n2-c2ccccc2)cc1	3	i	0	4	-6
COc1ccc(CC(NC(C)=O)C(=O)NC2CCN(C(=O)C3CCCCC3)CC2)cc1OC (stereo not given)	36	i	4	/	4
CCNC(COC(=O)c1ccc([N+](=O)[O-])cc1)C1CCCCC1 (stereo not given)	/	/	5	/	/
Cc1cc(C)c2c(N)c(C(=O)NCC3CCCCC3)sc2n1	54	i	40*	-11	0
COc1ccc(N(CC(=O)Nc2cc(C)cc(C)c2)S(=O)(=O)c2ccccc2[N+](=O)[O-])c(OC)c1	8	i	-37	9.9*	-3
Cc1nnc(SCC(=O)Nc2sc3c(c2C#N)CCCCC3)n1N	61*	i	20	0	6
NS(=O)(=O)c1ccc(-c2ccc(/C=C3\NC(=S)NC3=O)o2)cc1	-16	i	12	/	79*
Cc1ccccc1NC(=O)CN1CCN(C(=O)c2ccco2)CC1	46	i	-21	/	-16
NC(N)=NS(=O)(=O)c1ccc(NC(=S)NC(=O)/C=C/c2ccco2)cc1	-1	+	2	-6	88
CC(=O)NCCNC(=O)c1ccc(CSc2nc3ccccc3s2)cc1	-1	i	9	/	3
SMILES	PHOSPHO1 inh	PABP FP inh	PABP1 MLLE inh	Efa HMGR inh	eIF4H FP inh
O=C(COc1ccc(Br)cc1)Nc1ccccc1N1CCCC1	48	i	-4	-2	-4
CCOC(=O)c1c(N)sc(C(=O)OCCOC)c1C	-21	i	25	13*	-8
COc1cc(C2C(C#N)=C(N)Oc3cc(C)oc(=O)c32)cc(OC)c1OC (stereo not given)	44	i	5	/	8
Cc1cc(C)c(O)c(NC(=S)NC(=O)Cc2ccccc2)c1	19	i	42*	/	-7
O=C1/C(=C/c2ccccc2F)SC(=S)N1CCC(=O)N1CCCCC1CCO (stereo not given)	64*	/	23	/	/
O=C(NC(=S)Nc1ccccc1O)c1cccnc1	8	i	32	/	4
CSc1ccc(S(=O)(=O)N(C)Cc2ccccc2)cc1	-4	i	-12	-2	-4
COc1ccc(N2C(=O)CC(N(CCc3ccccc3)C(=O)/C=C/C(=O)O)C2=O)cc1 (stereo not given)	64*	i	-8	-4	6
CSc1sc2ccccc2[n+]1CCCS(=O)(=O)[O-]	89*	i	26	-3	0
COC(=O)CCC(=O)N1CCC(CCC(=O)NCc2ccc(F)cc2)CC1	/	i	-4	/	2
O=C(O)c1cnn(-c2ccccc2)c1-c1ccncc1	29	i	4	/	57*
N#Cc1c(C(F)(F)F)cc(-c2ccccc2)nc1SCC(=O)Nc1sc2c(c1C#N)CCC2	22	+	0	2	72
CCCn1cnc2cc(NC(=O)c3ccco3)ccc21	63*	i	-4	/	-5

Bioassay records as filed in PubChem BioAssay.
